# Compound activity as filed in PubChem BioAssay.
# KCNQ2 inh: inhibitors of rat KCNQ2 potassium channel; B-score at 10 µM; O88943; 310,000 compounds, 1.1% hits; CHO-K1 KCNQ2, FluxOR thallium flux, 20 min; active compounds read low;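 active = fluorescence ratio B-score at most minus 3 library SDs, with starting brightness B-score within 2 library SDs, cut at about -5.5 in these data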
# Target sequence (O88943 whole entry, looked up): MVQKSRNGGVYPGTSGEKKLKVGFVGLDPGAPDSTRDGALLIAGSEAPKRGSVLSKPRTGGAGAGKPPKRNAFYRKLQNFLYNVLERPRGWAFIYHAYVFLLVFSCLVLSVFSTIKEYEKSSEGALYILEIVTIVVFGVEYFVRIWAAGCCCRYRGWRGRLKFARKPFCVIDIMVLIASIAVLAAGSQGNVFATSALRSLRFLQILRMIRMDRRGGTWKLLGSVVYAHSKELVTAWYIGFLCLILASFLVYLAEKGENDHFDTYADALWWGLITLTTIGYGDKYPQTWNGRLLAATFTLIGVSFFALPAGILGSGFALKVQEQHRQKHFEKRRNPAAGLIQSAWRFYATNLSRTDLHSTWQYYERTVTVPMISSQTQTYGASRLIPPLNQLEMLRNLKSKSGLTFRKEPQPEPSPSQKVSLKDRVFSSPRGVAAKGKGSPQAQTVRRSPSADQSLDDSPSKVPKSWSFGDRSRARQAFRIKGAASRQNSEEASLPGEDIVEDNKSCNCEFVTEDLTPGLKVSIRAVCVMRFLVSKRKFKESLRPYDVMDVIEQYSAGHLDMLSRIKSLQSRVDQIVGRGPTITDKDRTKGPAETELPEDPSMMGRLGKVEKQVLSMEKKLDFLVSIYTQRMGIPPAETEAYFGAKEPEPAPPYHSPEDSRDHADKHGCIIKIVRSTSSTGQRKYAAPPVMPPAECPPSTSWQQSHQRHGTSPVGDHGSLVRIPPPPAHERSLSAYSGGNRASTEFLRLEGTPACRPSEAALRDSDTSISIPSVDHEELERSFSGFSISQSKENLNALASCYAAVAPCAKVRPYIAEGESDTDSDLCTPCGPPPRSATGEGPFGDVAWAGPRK
# KCNQ2 enhance: potentiators of rat KCNQ2 potassium channel; CHO-K1 KCNQ2, FluxOR thallium flux fluorescence; active compounds read high; B-score at 10 µM; O88943; 310,000 compounds, 0.54% hits; AID 2239;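 active = fluorescence ratio B-score at least 3 SD of library B-scores, with initial fluorescence B-score within 3 of them, cut at about 5.3 in these data; same plate scores as AID 2156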;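 also: B-score of peak minus minimum over baseline fluorescence ratio after K+ and Tl+ stimulus; positive B-score means potentiation of KCNQ2 with more thallium influx and brighter signal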
# KCNQ2 block conf: rat KCNQ2 channel inhibition, confirmatory screen; shares compounds with KCNQ2 inh; KCNQ2-expressing cells, thallium flux; active compounds read low; activity change, negative = inhibition, % at 10 µM; 1,000 compounds, 57% hits;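 also: 0% = vehicle wells and values are ratio percent relative to vehicle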
# KCNQ1 spec: human KCNQ1 activity in KCNQ2 inhibitor specificity screen. activity change, negative = inhibition, % at 10 µM. shares compounds with KCNQ2 inh. 1,000 compounds, 15% hits. KCNQ1-expressing cells, FluxOR thallium flux fluorescence; active compounds read low;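 active = activity change at least 3 SD of negative controls below their mean in both duplicate wells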;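 also: CHO cells stably transfected with KCNQ1 and depolarized by potassium stimulus; peak minus minimum fluorescence over baseline after thallium addition; 0% = vehicle negative control and -100% = blank without thallium stimulus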
# CHO parental ctr: counter-screen for KCNQ2 inhibitors: effect in parental CHO cells; shares compounds with KCNQ2 inh; thallium flux counter-screen; active compounds read low; activity change, % at 10 µM; 1,000 compounds, 14% hits; AID 493029;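 also: 0% = vehicle negative controls with stimulus buffer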
# KCNQ2 patch conf: rat KCNQ2 inhibition confirmed by electrophysiology | calls only at 10 µM | shares compounds with KCNQ2 inh | 550 compounds, 49% hits | KCNQ2-expressing cells, automated patch clamp current
# * = called active by the depositor; i = inactive; . = not tested or not shown; + = active, no number. Hits are enriched below; roughly 1.6% of the tested compounds scored in any of these assays. Unless noted, no rule for the calls is given here.
SMILES,KCNQ2 inh,KCNQ2 enhance,KCNQ2 block conf,KCNQ1 spec,CHO parental ctr,others
C[C@@H]1C(=O)OC[C@H]1NC(=O)OCc1ccccc1,i,0.56,.,.,.,
CC(=O)Nc1ccc(NS(=O)(=O)c2cccc3nonc23)cc1,i,0.18,.,.,.,
CN(C)C(=O)CCSc1nnc(-c2ccncc2)o1,i,.,.,.,.,
O=C(CCNc1ccccc1)c1cccc([N+](=O)[O-])c1,-7.9*,-7.9,i,i,i,
CCC1(C(=O)c2ccccc2)C2c3cc(Br)ccc3OC(=O)C21C(=O)N1CCOCC1 (stereo not given),-9.7*,-9.7,i,i,i,
CCOC(=O)C1=C(CS(=O)(=O)c2ccccc2)NC(=O)NC1c1cc(OC)c(O)c(OC)c1 (stereo not given),i,0.86,.,.,.,
CC1(c2nnc(-c3cccc(Cl)c3)o2)CC(c2ccccc2F)=NO1 (stereo not given),i,0.12,.,.,.,
O=C(Nc1ccc(F)cc1)C1CC2CCC1C2 (stereo not given),i,1.4,.,.,.,
CCC[C@@H](CN[C@@H](CNC)C(C)C)NCCCCc1ccccc1,i,.,.,.,.,
CN(CC(=O)Nc1c(Cl)cccc1Cl)C(=O)c1cc(-c2cccs2)nn1-c1ccccc1,i,.,.,.,.,
O=C(NC1c2ccccc2-c2ccccc21)N1CCCCC1,-6.8*,-6.8,-25%*,i,i,KCNQ2 patch conf=+
O=C(Nc1ccc(Br)c(C(F)(F)F)c1)c1ccccc1,-7.7*,-7.7,i,i,i,
O=C(NCCc1ccccc1)C(=O)NCC1OCCCN1S(=O)(=O)c1cccs1 (stereo not given),i,.,.,.,.,
CC(C)c1[nH]nc2c1C(c1ccco1)C(C#N)=C(N)O2 (stereo not given),i,0.53,.,.,.,
Cc1ccc(NC(=O)/C=C/C(=O)O)c(NC(=O)c2ccccc2)c1,i,0.21,.,.,.,
CCN(CC)CCOc1ccc(/C(=C(\Cl)c2ccccc2)c2ccccc2)cc1,-7.6*,-7.6,.,.,.,
Cc1[nH]c(C)c(S(=O)(=O)N2CCN(c3cccc(Cl)c3)CC2)c1C(=O)N1CCCCC1,i,.,.,.,.,
C=CCn1c(/N=C/c2ccc(N(C)C)cc2)nc2ccccc21,-7.3*,-7.3,i,i,i,
COC(=O)[C@H](CC(C)C)NC(=O)NC1CCCc2ccccc21 (stereo not given in full),-7.5*,-7.5,-28%*,i,i,KCNQ2 patch conf=+
O=C(Cc1cccc2ccccc12)Nc1ccc(O)cc1C(=O)O,i,.,.,.,.,
COCCNC(C(=O)Nc1cc(Cl)cc(Cl)c1)c1ccccc1 (stereo not given),-8.1*,-8.1,-30%*,i,i,KCNQ2 patch conf=+
CCOC(=O)C1=C(c2ccccc2)NC(=O)NC1c1ccc(OC)c(OC)c1 (stereo not given),i,.,.,.,.,
Cc1ccc(C(=O)C(C)OC(=O)CN2C(=O)NC3(CCCC3)C2=O)cc1 (stereo not given),i,1.4,.,.,.,
COc1ccc(S(=O)(=O)N(C)CC(=O)NCCCn2ccnc2)cc1Cl,i,0.44,.,.,.,
CCc1nnc(NC(=O)CN2CCN(Cc3ccccc3Cl)CC2)s1,i,.,.,.,.,
SMILES,KCNQ2 inh,KCNQ2 enhance,KCNQ2 block conf,KCNQ1 spec,CHO parental ctr,others
CC(=O)N1CCc2cc(Br)cc(S(=O)(=O)N3CCC(C(=O)O)CC3)c21,i,1.1,.,.,.,
CC1CCN(c2ccc(NC(=O)c3ccc(Br)o3)cc2)CC1,i,.,.,.,.,
CC(=O)Nc1ccc(S(=O)(=O)Nc2ccc(Nc3ccccc3)cc2)cc1,i,.,.,.,.,
Cc1ccccc1Cn1ccc(-c2ccc3c(c2)OCO3)n1,-6.7*,-6.7,.,.,.,
Oc1c(Br)cc(Cl)cc1C=Nc1ccccc1Br,i,8.4*,.,.,.,
O=C1OC(c2ccccc2)=NC12CC2c1ccc(Cl)cc1 (stereo not given),i,.,.,.,.,
CC(C)CCNc1nc(-c2ccco2)c2c(c1C#N)CCCC2,-6.8*,-6.8,i,i,i,
Cc1cccc(-c2nc(CN3CCCC(C(=O)NC4CCC(C)CC4)C3)c(C)o2)c1 (stereo not given),-9.6*,-9.6,-26%*,i,i,KCNQ2 patch conf=+
CCOC(=O)Cn1c(CCC(=O)O)ccc1-c1ccc(F)cc1,-9.3*,-9.3,i,i,i,
Cc1ccc(C(c2nnnn2CCc2ccccc2)N2CCSCC2)cc1 (stereo not given),i,0.78,.,.,.,
O=C(OCC(=O)N1CCC(Cc2ccccc2)CC1)c1ccccc1,i,0.04,.,.,.,
Cc1nc(SCC(=O)N2CCC(Cc3ccccc3)CC2)[nH]c(=O)c1C,i,1.9,.,.,.,
